# Out of some 210,000 compounds screened, about 5,900 (2.8%) were called active. Entries that show only a call come without a potency. Roughly 5% stayed inconclusive and do not appear here. The call rests on the fitted dose curve; in most records, active means well fitted activation curve with a large enough effect; inconclusive means small, poorly fitted or top-dose-only effect; inactive means no such curve, though single readings can be large or run the other way. The sample as a whole holds a higher share of actives than the screen did.
# Assay: qHTS Assay for Enhancers of SMN2 Splice Variant Expression; further: nearly all actives have a fitted effect of over 55% in size
# Settings: HEK293 SMN2-luciferase splicing reporter, luminescence, 30-36 h; series mostly up to 46.1 µM
# In short: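 HEK293 cells carry an SMN2 […]–luciferase reporter in which exon 7 inclusion puts luciferase in frame. Cells were plated 10-12 h before compound addition, then incubated 30-36 h at 37C. ONE-Glo luminescence was read; sodium butyrate at 4.5 mM final served as control.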
# Potency means the concentration at half of the fitted maximal effect.
row,Compound,Potency
1,Cn1c(=NC(=O)CSCC(=O)N2CCOCC2)sc2ccccc21,inactive
2,CCN(CC)S(=O)(=O)c1cccc(C(=O)Nc2ccccc2)c1,inactive
3,NC(=O)c1ccccc1NC(=O)c1ccccc1F,inactive
4,Cc1ccn(-c2cccc(-n3ccc(C)n3)n2)n1,7.94 µM (active)
5,CC(=O)N1CCc2cc(Br)cc(S(=O)(=O)CCC(=O)NCCc3ccc(Cl)cc3)c21,inactive
6,Cc1cccc(-c2noc(-c3ccc(F)cc3)n2)c1,11.2 µM (active)
7,CCCCn1c(CNC(=O)C23CC4CC(CC(C4)C2)C3)nnc1SCC(=O)Nc1ccc(C)cc1,inactive
8,COc1cc(/C=N\Nc2ccc([N+](=O)[O-])cn2)ccc1OCC(=O)O,inactive
9,COc1ccc(N2CCN(c3cc(C)nc4nncn34)CC2)cc1,inactive
10,CCOC(=O)c1nnn(CC(=O)NC(=O)Nc2ccccc2F)c1C(=O)OCC,inactive
11,CC1=Nc2cc(C(=O)N3CCC(C)CC3)ccc2Sc2ccc(Cl)cc21,inactive
12,COc1ccc(C(=O)NC(=S)Nc2ccc(N3CCCC3)cc2)cc1OC,inactive
13,CC(C)Cn1c(-c2ccc(S(=O)(=O)N3CCOCC3)cc2)csc1=Nc1cc(Cl)ccc1Cl,inactive
14,Cc1c(C(=O)NCc2ccccc2Br)oc2ccc3c(c12)C(=O)CC(C)(C)O3,inactive
15,CC(C)CC(=O)NC(=S)Nc1cc(C(=O)O)ccc1Cl,inactive
16,Cc1ccc(-c2noc(CC(c3ccccc3)c3ccccc3)n2)cc1,inactive
17,CC(C)c1ccc(Cn2c(COc3ccccc3)nc3ccccc32)cc1,inactive
18,CSc1nc2ccc(NC(=O)c3c(F)cccc3F)cc2s1,12.6 µM (active)
19,N/C(=N\OC(=O)c1ccc([N+](=O)[O-])cc1)c1ccccn1,6.31 µM (active)
20,N/C(=N\OC(=O)c1cc(-c2ccccc2)nc2ccccc12)c1ccncc1,inactive
21,COc1ccc(-c2noc(CSc3ccc(C)cc3)n2)cc1,inactive
22,COc1ccc(NC(=O)CCc2nnc3n(CC(C)C)c(=O)c4ccccc4n23)cc1OC,inactive

row,Compound,Potency
1,COC(=O)c1ccccc1NC(=O)Cn1c(=O)n(-c2cccc(C(F)(F)F)c2)c(=O)c2c(C)c(C)sc21,inactive
2,Cc1cccc(NC(=O)CSc2nnc(CNC(=O)c3cccc(C)c3)n2-c2ccccc2)c1,inactive
3,O=C(c1cnn2ccccc12)N1CCc2ccccc21,11.2 µM (active)
4,Cc1ccc(-c2cc(-c3coc4ccccc4c3=O)c3c(n2)-c2cc(Cl)ccc2OC3)cc1,inactive
5,CCN(C(=O)c1sc2cc(OC)ccc2c1Cl)c1ccccc1,inactive
6,COc1ccc(CNC(=O)CC2Oc3ccc(C)cc3NC2=O)cc1 (stereo not given),inactive
7,O=C(O)c1ccc(N/N=C/c2cn(-c3ccccc3)nc2-c2cccs2)cc1,7.94 µM (active)
8,CC(C)c1ccc(OCC(=O)N(Cc2ccc(N(C)C)cc2)C2CCS(=O)(=O)C2)cc1 (stereo not given),inactive
9,Cc1ccc(-c2nnc(-c3ccc(NC(=O)c4cccs4)cc3)o2)cc1,inactive
10,COc1ccc(NC(=O)c2ccccc2[N+](=O)[O-])cc1OC,inactive
11,CCc1ccc(S(=O)(=O)Nc2cc3c(C(=O)OCc4ccccc4)c(C)oc3c3ccccc23)cc1,inactive
12,COC(=O)c1ccc(CN2CCC(CO)(Cc3ccc(OC)cc3)CC2)cc1,inactive
13,O=C(NCC12CC3CC(CC(C3)C1)C2)c1cc2nc(-c3ccccc3)cc(C(F)(F)F)n2n1,inactive
14,CCCOC(=O)Nc1ccccc1C(N)=O,inactive
15,COc1ccc2c(c1OC)C(=O)OC2Nc1nc(-c2ccccc2)cs1 (stereo not given),inactive
16,CC(=O)c1sc(N/N=C\c2ccc(C)cc2)nc1C,10 µM (active)
17,Cn1c(=NC(=O)CSCC(=O)N2CCCCC2)sc2ccccc21,inactive
18,O=C(c1ccc2c(c1)N(Cc1ccccc1)C(=O)c1ccccc1S2(=O)=O)N1CCCC1,inactive
19,COC(=O)c1sc2ncccc2c1-n1c(C)ccc1C,inactive
20,COc1cc(C(=O)OCc2ccc([N+](=O)[O-])cc2)cc(OC)c1OC,inactive
21,Cc1ccc(S(=O)(=O)N(NC2=NS(=O)(=O)c3ccccc32)C(=O)c2ccccc2)cc1,inactive
22,Cc1nn2cc(-c3ccc(Cl)cc3)cnc2c1Br,3.55 µM (active)

row,Compound,Potency
1,O=Cc1ccc(OCc2cn3ccccc3n2)cc1,11.2 µM (active)
2,CCc1ccc(CNC(=O)c2cc3cc4ccc(OC)cc4nc3o2)cc1,inactive
3,CC1CCCCN1Cc1c(O)ccc2c(=O)c(-c3cccc(Cl)c3)c(C(F)(F)F)oc12 (stereo not given),inactive
4,COc1ccc(C(=O)Nc2nc(-c3ccc(S(=O)(=O)N4CCOCC4)cc3)cs2)cc1,inactive
5,COc1ccc(CNc2nc(-c3ccc(Cl)cc3)cc(C(F)(F)F)n2)cc1,inactive
6,CCOC(=O)c1ccc(NC(=O)c2ncn(-c3ccccc3)n2)cc1,inactive
7,Cc1ccc(-c2csc(NNC(=O)c3ccccc3)n2)cc1,inactive
8,COc1ccccc1-c1ccnc2[nH]n(-c3ccccc3)c(=O)c12,inactive
9,O=C(Nc1nc2ccccc2s1)c1ccc2c(c1)OCO2,0.355 µM (active)
10,Cc1cc(NS(=O)(=O)c2ccc(NC(=O)c3ccccc3C)cc2)nc(C)n1,inactive
11,COc1ccc(-c2csc(-c3c(N)c(C(=O)c4ccc(OC)c(OC)c4)n4ccccc34)n2)cc1,inactive
12,Cc1cccc2c1-c1sc(C(=O)Nc3ccc(F)cc3F)cc1CO2,inactive
13,Cc1cc(=O)oc(C)c1C(=O)N1CCCCC1,inactive
14,Cc1c(C(N)=O)sc2ncn(CCOc3ccccc3)c(=O)c12,inactive
15,CCN(CC)CCNC(=O)Cn1ncc2c3ccccc3n(Cc3ccccc3C)c2c1=O,inactive
16,Cc1c(N=Nc2ccc(N(C)C)cc2)c(=O)n(-c2ccccc2)n1C,10 µM (active)
17,CCC(=O)N1CCc2cc(Br)cc(S(=O)(=O)CCC(=O)N3CCN(c4ccc(F)cc4)CC3)c21,inactive
18,COc1ccc(-c2nc(CN3CCC(C(=O)NCCN(CC(C)C)CC(C)C)CC3)c(C)o2)cc1OC,inactive
19,O=C(Nc1cccc2ccccc12)c1onc2c1CCCC2,inactive
20,O=C(Nc1ccc(Br)cc1)c1cc2nc(-c3ccccc3)cc(-c3ccccc3)n2n1,inactive
21,Cc1cc(C)cc(NC(=O)CSc2oc(-c3ccccc3)nc2S(=O)(=O)c2ccc(Cl)cc2)c1,inactive

# Source: PubChem BioAssay AID1458 (National Center for Advancing Translational Sciences (NCATS), 2008)
